The full ranking holds about 5,000 sequences; the median of “log2 normalized fluorescence” is about 0.089, and the highest 2% start at about 0.81. For the sample, the highest values were picked, then their nearest neighbours and some sequences at random.
Each sequence was assayed against MYC (p64);MAX (p21), in MYC:MAX (human;human, UniProt P01106-1;P61244-2 1-439;1-151, |) (assay: protein-binding microarray (anti-MAX antibody); PBM: 15 mM Tris-HCl pH 7.5, 100 mM KCl, 0.075% NP40, 7.5 mM beta-mercaptoethanol, 375 ng/ul BSA, 8 ng/ul poly(dA-dT):(dA-dT), 550 ng complex, 60 min, room tempe; high values mean tight binding). Conditions: protein: recombinant;recombinant; tags: 6xHis;6xHis; copies: 1;1; label: 3' end of printed strand (linker) attached to glass slide; dsDNA, one strand shown.
MYC (p64);MAX (p21), in MYC:MAX, sequence (P01106 16-454, chain 1 of 2): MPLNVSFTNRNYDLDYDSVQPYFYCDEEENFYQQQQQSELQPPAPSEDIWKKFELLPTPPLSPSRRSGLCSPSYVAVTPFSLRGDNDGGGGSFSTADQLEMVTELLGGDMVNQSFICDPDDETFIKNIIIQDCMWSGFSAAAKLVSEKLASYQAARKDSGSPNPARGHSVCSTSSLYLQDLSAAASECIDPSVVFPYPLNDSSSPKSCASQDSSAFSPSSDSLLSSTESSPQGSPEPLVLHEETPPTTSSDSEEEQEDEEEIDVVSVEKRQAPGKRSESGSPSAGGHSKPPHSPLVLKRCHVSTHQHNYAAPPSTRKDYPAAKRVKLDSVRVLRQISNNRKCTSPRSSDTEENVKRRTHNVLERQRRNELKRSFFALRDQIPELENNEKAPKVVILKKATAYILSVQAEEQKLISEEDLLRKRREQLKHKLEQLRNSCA
MYC (p64);MAX (p21), in MYC:MAX, sequence (P61244 other isoform, or with tags, fused parts or gaps |, chain 2 of 2): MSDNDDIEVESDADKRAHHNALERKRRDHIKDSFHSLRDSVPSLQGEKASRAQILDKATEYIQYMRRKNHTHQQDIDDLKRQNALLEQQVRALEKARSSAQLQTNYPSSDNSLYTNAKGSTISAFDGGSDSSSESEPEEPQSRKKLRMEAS
In short: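 Recombinant His-tagged human MYC:MAX or MAX:MAX dimers (550 ng, expressed in E. coli) were incubated for 60 min at room temperature in Tris-KCl buffer, pH 7.5, with NP40, BSA and poly(dA-dT) competitor. The custom Agilent glass array held ~5000 unique 12-nt sequences, each spotted in triplicate and made double-stranded by primer extension. Bound protein was detected with anti-MAX and secondary antibodies and scanned at 543 nm. Binding is reported as log2 normalized fluorescence.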
In the case of “CCGGCTGACCAAAGGTATTAATAGCTAAGATTACTATATCGACG”, the binding signal is reported as 0.0357 log2 normalized fluorescence. For “CCGGCTGACACGCGAGATTAATAGCTAAGATTACTATATCGACG”, the binding signal was 0.438 log2 normalized fluorescence. For “CCGGCCGACACGTGGTATTAATAGCTAAGATTACTATATCGACG”, the binding signal was 1.07 log2 normalized fluorescence. In the case of “CCGGCTGAACCTCAGTATTAATAGCTAAGATTACTATATCGACG”, the binding signal is reported as 0.265 log2 normalized fluorescence. With “CCGGCTGACACGTGTTCTTAATAGCTAAGATTACTATATCGACG” the binding signal was 0.738 log2 normalized fluorescence. For “CCGGCGCTCACGTGGTATTAATAGCTAAGATTACTATATCGACG”, the binding signal was 0.815 log2 normalized fluorescence. For “CCGGCTGAAAAGGGGTATTAATAGCTAAGATTACTATATCGACG”, the binding signal was 0.161 log2 normalized fluorescence. With “CCGGCTGACACGTGTCCTTAATAGCTAAGATTACTATATCGACG” the binding signal was 0.926 log2 normalized fluorescence. In the case of “CCGGCCGCCACGTAGTATTAATAGCTAAGATTACTATATCGACG”, the binding signal is reported as 0.312 log2 normalized fluorescence. “CCGGCTGACACGTGTAATTAATAGCTAAGATTACTATATCGACG” was tested, and the binding signal was 0.708 log2 normalized fluorescence. With “CCGGCTGAAAAAGGGTATTAATAGCTAAGATTACTATATCGACG” the binding signal was -0.0246 log2 normalized fluorescence. For “CCGGCTCACACGTGGTTTTAATAGCTAAGATTACTATATCGACG”, the binding signal was 0.78 log2 normalized fluorescence. For “CCGGCGTTCACGTGGTATTAATAGCTAAGATTACTATATCGACG”, the binding signal was 0.664 log2 normalized fluorescence. “CCGGCCGGCACGTGGTATTAATAGCTAAGATTACTATATCGACG” was tested, and the binding signal was 0.723 log2 normalized fluorescence. With “CCGGCTGACCACATGTATTAATAGCTAAGATTACTATATCGACG” the binding signal was 0.581 log2 normalized fluorescence. With “CCGGCAGACATGTGGTGTTAATAGCTAAGATTACTATATCGACG” the binding signal was 0.734 log2 normalized fluorescence. In the case of “CCGGCTGACGTTTGGTATTAATAGCTAAGATTACTATATCGACG”, the binding signal is reported as 0.243 log2 normalized fluorescence. With “CCGGCTGAAGGCCCGTATTAATAGCTAAGATTACTATATCGACG” the binding signal was 0.0982 log2 normalized fluorescence. With “CCGGCTAATACGTGGTATTAATAGCTAAGATTACTATATCGACG” the binding signal was 0.38 log2 normalized fluorescence. For “CCGGCCGACACGTGTTATTAATAGCTAAGATTACTATATCGACG”, the binding signal was 0.999 log2 normalized fluorescence. With “CCGGCTTTCACGTGGTATTAATAGCTAAGATTACTATATCGACG” the binding signal was 0.847 log2 normalized fluorescence. For “CCGGCCCCCACGTGGTATTAATAGCTAAGATTACTATATCGACG”, the binding signal was 0.854 log2 normalized fluorescence. “CCGGCTGACGTTTTGTATTAATAGCTAAGATTACTATATCGACG” was tested, and the binding signal was -0.0354 log2 normalized fluorescence. With “CCGGCAGACACGTGTTATTAATAGCTAAGATTACTATATCGACG” the binding signal was 0.993 log2 normalized fluorescence. In the case of “CCGGCTGACACGTAGTTTTAATAGCTAAGATTACTATATCGACG”, the binding signal is reported as 0.406 log2 normalized fluorescence. “CCGGCTGAGGACGAGTATTAATAGCTAAGATTACTATATCGACG” was tested, and the binding signal was -0.00251 log2 normalized fluorescence. In the case of “CCGGCTGAAGGGTGGTATTAATAGCTAAGATTACTATATCGACG”, the binding signal is reported as 0.18 log2 normalized fluorescence. For “CCGGCTGAGTAGTGGTATTAATAGCTAAGATTACTATATCGACG”, the binding signal was 0.0775 log2 normalized fluorescence. In the case of “CCGGCGACCACGTGGTATTAATAGCTAAGATTACTATATCGACG”, the binding signal is reported as 0.741 log2 normalized fluorescence. For “CCGGCTGAATCAGAGTATTAATAGCTAAGATTACTATATCGACG”, the binding signal was 0.0753 log2 normalized fluorescence. In the case of “CCGGCTGAAAGAGTGTATTAATAGCTAAGATTACTATATCGACG”, the binding signal is reported as 0.0309 log2 normalized fluorescence. “CCGGCGTGCACGTGGTATTAATAGCTAAGATTACTATATCGACG” was tested, and the binding signal was 0.856 log2 normalized fluorescence. In the case of “CCGGCTAACACGCGGTCTTAATAGCTAAGATTACTATATCGACG”, the binding signal is reported as 0.739 log2 normalized fluorescence. With “CCGGCTAACACAAGGTATTAATAGCTAAGATTACTATATCGACG” the binding signal was 0.534 log2 normalized fluorescence. In the case of “CCGGCCCGCACGTGGTATTAATAGCTAAGATTACTATATCGACG”, the binding signal is reported as 0.749 log2 normalized fluorescence. “CCGGCTGACTTCAGGTATTAATAGCTAAGATTACTATATCGACG” was tested, and the binding signal was 0.148 log2 normalized fluorescence. “CCGGCGGTCACGTGGTATTAATAGCTAAGATTACTATATCGACG” was tested, and the binding signal was 0.805 log2 normalized fluorescence. With “CCGGCCGACACGTGGAATTAATAGCTAAGATTACTATATCGACG” the binding signal was 0.832 log2 normalized fluorescence. “CCGGCTGACACGCGCTATTAATAGCTAAGATTACTATATCGACG” was tested, and the binding signal was 0.811 log2 normalized fluorescence. In the case of “CCGGCCCACACGTGGTATTAATAGCTAAGATTACTATATCGACG”, the binding signal is reported as 0.945 log2 normalized fluorescence. “CCGGCCGACAGCCGGTTTTAATAGCTAAGATTACTATATCGACG” was tested, and the binding signal was -0.0407 log2 normalized fluorescence. For “CCGGCAGAGACGTGGTATTAATAGCTAAGATTACTATATCGACG”, the binding signal was 0.387 log2 normalized fluorescence. “CCGGCATACACTTGGTATTAATAGCTAAGATTACTATATCGACG” was tested, and the binding signal was 0.425 log2 normalized fluorescence. In the case of “CCGGCCGACATGTAGTATTAATAGCTAAGATTACTATATCGACG”, the binding signal is reported as 0.368 log2 normalized fluorescence. “CCGGCTCTCACGTGGTCTTAATAGCTAAGATTACTATATCGACG” was tested, and the binding signal was 0.836 log2 normalized fluorescence. With “CCGGCTGAGAACACGTATTAATAGCTAAGATTACTATATCGACG” the binding signal was 0.318 log2 normalized fluorescence. “CCGGCTGACTCTTGGTATTAATAGCTAAGATTACTATATCGACG” was tested, and the binding signal was 0.16 log2 normalized fluorescence. “CCGGCAGACACGTGATCTTAATAGCTAAGATTACTATATCGACG” was tested, and the binding signal was 0.751 log2 normalized fluorescence. In the case of “CCGGCTGTCACGTGCTATTAATAGCTAAGATTACTATATCGACG”, the binding signal is reported as 0.591 log2 normalized fluorescence. With “CCGGCTGAACACGTGTATTAATAGCTAAGATTACTATATCGACG” the binding signal was 0.823 log2 normalized fluorescence. In the case of “CCGGCCGACACGTGGGCTTAATAGCTAAGATTACTATATCGACG”, the binding signal is reported as 0.893 log2 normalized fluorescence. In the case of “CCGGCTGAACACACGTATTAATAGCTAAGATTACTATATCGACG”, the binding signal is reported as 0.419 log2 normalized fluorescence. In the case of “CCGGCTGACCCGTGGTTTTAATAGCTAAGATTACTATATCGACG”, the binding signal is reported as 0.466 log2 normalized fluorescence. With “CCGGCTGAAGACCTGTATTAATAGCTAAGATTACTATATCGACG” the binding signal was 0.0334 log2 normalized fluorescence. For “CCGGCCACCACGTGGTATTAATAGCTAAGATTACTATATCGACG”, the binding signal was 0.975 log2 normalized fluorescence. In the case of “CCGGCTCACACGTGTTATTAATAGCTAAGATTACTATATCGACG”, the binding signal is reported as 0.827 log2 normalized fluorescence. In the case of “CCGGCTTTCACATGGTATTAATAGCTAAGATTACTATATCGACG”, the binding signal is reported as 0.504 log2 normalized fluorescence. With “CCGGCCGACACGTGCTATTAATAGCTAAGATTACTATATCGACG” the binding signal was 0.722 log2 normalized fluorescence. In the case of “CCGGCGGGCACGTGGTATTAATAGCTAAGATTACTATATCGACG”, the binding signal is reported as 0.738 log2 normalized fluorescence. For “CCGGCGGACACGTGCTATTAATAGCTAAGATTACTATATCGACG”, the binding signal was 0.839 log2 normalized fluorescence. In the case of “CCGGCTGAAAGAATGTATTAATAGCTAAGATTACTATATCGACG”, the binding signal is reported as 0.0901 log2 normalized fluorescence. For “CCGGCCGACACGTTGTTTTAATAGCTAAGATTACTATATCGACG”, the binding signal was 0.661 log2 normalized fluorescence. In the case of “CCGGCTGACGGACAGTATTAATAGCTAAGATTACTATATCGACG”, the binding signal is reported as 0.124 log2 normalized fluorescence. “CCGGCTGATGAGGTGTATTAATAGCTAAGATTACTATATCGACG” was tested, and the binding signal was -0.000883 log2 normalized fluorescence. “CCGGCTGACACGTGATATTAATAGCTAAGATTACTATATCGACG” was tested, and the binding signal was 0.522 log2 normalized fluorescence. With “CCGGCTGAATTCCCGTATTAATAGCTAAGATTACTATATCGACG” the binding signal was 0.003 log2 normalized fluorescence. For “CCGGCGTATACGTGGTATTAATAGCTAAGATTACTATATCGACG”, the binding signal was 0.202 log2 normalized fluorescence. “CCGGCGCACACGTGCTATTAATAGCTAAGATTACTATATCGACG” was tested, and the binding signal was 0.875 log2 normalized fluorescence. “CCGGCAAATACGTGGTATTAATAGCTAAGATTACTATATCGACG” was tested, and the binding signal was 0.556 log2 normalized fluorescence. With “CCGGCTGAGTCGGGGTATTAATAGCTAAGATTACTATATCGACG” the binding signal was 0.126 log2 normalized fluorescence. For “CCGGCGCACACGTGGTATTAATAGCTAAGATTACTATATCGACG”, the binding signal was 0.906 log2 normalized fluorescence. With “CCGGCTGAGGTCGCGTATTAATAGCTAAGATTACTATATCGACG” the binding signal was 0.0221 log2 normalized fluorescence. For “CCGGCTGACACGTGGAATTAATAGCTAAGATTACTATATCGACG”, the binding signal was 0.698 log2 normalized fluorescence. “CCGGCTGAGTTCCCGTATTAATAGCTAAGATTACTATATCGACG” was tested, and the binding signal was 0.0824 log2 normalized fluorescence. In the case of “CCGGCTAACACGCGGTATTAATAGCTAAGATTACTATATCGACG”, the binding signal is reported as 0.819 log2 normalized fluorescence. With “CCGGCTGAACGTGTGTATTAATAGCTAAGATTACTATATCGACG” the binding signal was 0.493 log2 normalized fluorescence. In the case of “CCGGCTGGAGCGTGGTATTAATAGCTAAGATTACTATATCGACG”, the binding signal is reported as 0.418 log2 normalized fluorescence.

— article PMC5515408, “Sequence-specific DNA binding by MYC/MAX to low-affinity non-E-box motifs”
